# HCMV antiviral = qHTS Assay for inhibitors of the human cytomegalovirus (HCMV); HFF cells, HCMV-luciferase reporter, 72 h; stronger effect = lower value; activity change, negative = inhibition, % at 57.5 µM; 410,000 compounds, 4.5% hits; in the data active means activity change below about -60%; inconclusive means no clear call, values can overlap the other calls; inactive means above about -39%
#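 Luciferase read-out from HCMV-luciferase-infected HFFs (MOI 1 PFU/cell) 72 h post infection at 37C; compounds added after 16 h cell attachment; activity normalized between buffer-only basal and Salinomycin (10uM) inhibitor controls.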
# FMDV antiviral = High Throughput Screening for Foot and Mouth Disease Virus Antivirals; FMDV antiviral cell-based qHTS; Potency, µM (top dose mostly 57.9 µM), actives largely listed as inhibitors; AID 1159524, 2015; 410,000 compounds, 1.2% hits; calls by dose curve; tested in HEK293T cells; further: read-out not given here; nearly all actives have a fitted effect of over 45% in size
# HCV inh = qHTS Assay for Inhibitors of Hepatitis C Virus (HCV) | Huh7.5.1 HCVcc-Cre infection, luciferase reporter, 44 h | Potency, µM (top dose mostly 41.8 µM), hits mostly inhibitors | 340,000 compounds, 3.4% hits | AID 651820, 2012; active means well fitted inhibition curve with a large enough effect; inconclusive means small, poorly fitted or top-dose-only effect, or another doubt; inactive means no such curve, though single readings can be large or run the other way
#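 HCVcc-Cre virus at an moi near 0.5 was added right after compound to cells cultured 4 h from seeding (1,000 cells/well). Luciferase activity was determined 44 h later, 15 min after substrate addition at RT.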
# Marburg entry inh = qHTS for inhibitors of binding or entry into cells for Marburg Virus; Marburg virus pseudotyped entry inhibition, cell reporter; Potency, µM (doses to about 37.8 µM), most hits filed as inhibitors; 300,000 compounds, 1.8% hits; AID 540276, 2011; calls by dose curve; tested in HEK293 cells
# SARS PLpro yeast = qHTS of Yeast-based Assay for SARS-CoV PLP; Potency, µM (highest dose often 32.9 µM), usual class: activators; AID 485353, 2010; 330,000 compounds, 0.19% hits; S. cerevisiae expressing SARS-CoV PLpro, growth rescue; calls by dose curve; further: nearly all actives have a fitted effect of over 55% in size
# Lassa entry inh = qHTS for Inhibitors of binding or entry into cells for Lassa Virus. Lassa virus pseudotype entry inhibition, cell reporter. Potency, µM (highest dose often 37.9 µM), most hits filed as inhibitors. 300,000 compounds, 1.2% hits. AID 540256, 2011; calls by dose curve; tested in HEK293 cells; further: nearly all actives have a fitted effect of over 50% in size
# Numbers stand for hits; – = inactive; ? = inconclusive; · = no result shown. The list is not random: actives were taken first. Their share in the collection is about 8%.
SMILES,HCMV antiviral,FMDV antiviral,HCV inh,Marburg entry inh,SARS PLpro yeast,Lassa entry inh
COc1ccc(NC(=O)CCN2C(=O)c3ccncc3C2=O)cc1OC,–,–,–,·,–,·
O=S1(=O)C=CCN1CCc1ccccc1,·,·,·,·,·,–
CC(=O)O[C@H](C(=O)O[C@@H]1C[C@@H](CCC[C@H]2O[C@H](C(=O)OC(C)C)CC[C@@H]2C)O[C@@H](CC#N)C1)c1ccccc1,·,·,·,–,·,·
Cc1cc2oc(=O)cc(CN3CCN(Cc4ccccc4)CC3)c2cc1O,–,–,11µM,·,–,·
Fc1ccccc1Sc1ccccc1CNC1=NCCN1,-61.3,–,?,–,–,?
Cc1ccc2ccc(C(Nc3ccccc3)c3ccc(F)cc3)c(O)c2n1 (stereo not given),-61,–,·,·,·,·
CCN1CCN(c2ccc(NC(=O)c3ccc4c(c3)[nH]c(=O)n4Cc3ccc(F)cc3)cc2)CC1,?,–,7.1µM,?,–,?
COc1ccc(CCn2c(N)c(C(=O)NCc3ccco3)c3nc4ccccc4nc32)cc1,-75,–,?,?,–,?
CC(C)(C)NS(=O)(=O)c1ccc(CCC(=O)Nc2cc(Cl)ccc2Oc2ccccc2)cc1,–,?,8.9µM,8.9µM,–,?
C=C1CCC(=O)C(C)CCC2C1CC2(C)C (stereo not given),·,–,·,·,·,·
CCN(CC)c1ccc2c(cc1=O)[C@@H](NC)CCc1cc(OC)c(OC)c(OC)c1-2,-92.2,–,–,3.98µM,–,1.12µM
O=S(=O)(Nc1ccc2c3c(cccc13)CC2)c1ccc(F)cc1,-61,–,–,?,–,–
NC(=S)N/N=C/c1ccccc1O,–,–,–,·,–,·
Cc1nnc(N2CCCC(C(=O)Nc3ccccc3C(F)(F)F)C2)c2nn(-c3ccccc3)c(C)c12 (stereo not given),–,–,·,·,·,–
COC(=O)c1ccccc1-c1cc(C)cc2c1OC(CNC(=O)c1cc(C)on1)C2 (stereo not given),·,–,·,·,·,·
Nc1c(C(=O)NCc2ccco2)c2nc3ccccc3nc2n1CCN1CCOCC1,-94,–,–,?,–,–
COc1cccc(NC(=O)CN(C)C(=O)CN2C(=O)c3ccc([N+](=O)[O-])cc3C2=O)c1,–,–,–,–,–,–
COc1cc2ccccc2ccc1=NO,-68,–,?,–,·,–
COc1ccc(CNC(=O)Cc2c(C)c3cc4c(C)coc4c(C)c3oc2=O)cc1,–,–,·,?,·,–
CCC(=O)N1CCN(c2ccc(Cl)cc2NC(=O)c2ccc3c(c2)OCCO3)CC1,-61,–,–,–,·,–
Cc1ccc(-c2cn(-c3ccccc3)c3[n+]2CCCS3)cc1,-93,10µM,?,?,–,?
Cc1c(C(=O)N2CCCCCC2)sc2ncnc(NCC3CCCO3)c12 (stereo not given),·,–,·,·,·,·
COc1ccc(Cl)cc1NS(=O)(=O)c1cccc(C(=O)NC2CCN(Cc3ccccc3)CC2)c1,–,?,?,·,·,·
COCCN=C1N[C@@H](c2ccccc2)C(C(=O)OC)=C(C)N1Cc1ccccc1,–,–,–,·,–,·
COC(=O)c1ccc2c(=O)n(Cc3ccco3)c(SCC(=O)Nc3cc(C)on3)nc2c1,-95,–,–,·,–,·
SMILES,HCMV antiviral,FMDV antiviral,HCV inh,Marburg entry inh,SARS PLpro yeast,Lassa entry inh
Cc1cc(NC(=O)CSc2nc3cc(C(=O)NCCCOC(C)C)ccc3c(=O)n2Cc2ccco2)no1,-84,–,7.1µM,?,–,?
COc1ccc(/C=N/Nc2nnc(-c3ccccc3)c(=O)[nH]2)cc1,-100,–,–,–,–,?
COC(=O)c1nnn(-c2ccc(F)c(Cl)c2)c1C(=O)OC,–,–,–,–,–,–
CCCNS(=O)(=O)c1ccc(CCC(=O)Nc2cc(Cl)ccc2Oc2ccccc2)cc1,–,?,10µM,?,–,?
COc1ccccc1/C=C/c1nc(C#N)c(NCC(C)C)o1,-70,–,·,–,·,?
COc1nccc(-c2c(-c3ccc(F)cc3)ncn2C2CCC(O)CC2)n1 (stereo not given),·,–,·,·,·,·
COc1cc2c(c(OC)c1OC)-c1ccc(OC)c(=O)cc1[C@@H](N(C)CC#CCO)CC2,?,–,–,?,–,?
O=C1COc2ccc(S(=O)(=O)N3CCN(c4cccc(C(F)(F)F)c4)CC3)cc2N1,–,–,?,–,–,?
CN(C)C1(CNC(=O)c2ccc(NS(=O)(=O)c3ccc(Cl)c(Cl)c3)cc2)CCCCC1,–,–,?,·,–,·
COc1ccc(C2C(C#N)=C(N)Oc3cc4c(cc32)OCO4)cc1 (stereo not given),–,·,–,5.8µM,–,?
COc1cc2ccccc2cc1C(=O)O,–,–,–,–,–,–
Cc1ccc(OCCSc2nnc(-c3cccs3)o2)cc1Cl,–,–,·,–,·,–
CCOc1ccc2nc(N3CCCC(C(=O)Nc4ccc(OC)cc4)C3)sc2c1 (stereo not given),–,–,·,?,·,·
COc1ccc(CNC(=O)COC(=O)c2ccc(F)c(S(=O)(=O)N3CCCCC3)c2)cc1OC,–,?,–,·,–,·
Cc1cc2oc(=O)cc(CN3CCN(C/C=C/c4ccccc4)CC3)c2cc1O,–,·,·,–,–,·
Cc1ccc2ccc(C(Nc3ccccn3)c3ccccc3)c(O)c2n1 (stereo not given),–,–,?,–,11µM,?
O=C(COC(=O)c1ccccc1C(=O)c1ccc(Cl)c([N+](=O)[O-])c1)NC1CC1,-99,20µM,11µM,?,–,?
Cc1ccc(Nc2nc(-c3ccc(S(=O)(=O)N4CCCC4)cc3)cs2)cc1C,·,?,4µM,?,–,?
CCCC12CN3CC(C)(CN(C1)C3c1ccco1)C2=O (stereo not given),–,–,–,–,–,·
C#CCOc1ccc(-c2nnc(Nc3cccc(C)c3)c3ccccc23)cc1,–,?,·,?,·,?
COc1ccc([C@H]2C(C#N)=C(SC)NC3=C2C(=O)CC(C)(C)C3)cc1,·,·,·,–,·,·
COc1ccccc1/C=C/c1nc(C#N)c(NCCc2ccccc2)o1,–,–,·,–,·,–
COc1ccccc1CN1CC(C(=O)NCc2cc(C(C)C)no2)CCC1=O (stereo not given),–,–,–,–,–,–
CN(C)c1cccc(Nc2cc3c(cn2)cc(-c2cnn(C)c2)n3C)c1,–,·,·,·,·,·
CC[C@H]1CC2CN3CCc4c([nH]c5cc(OC)ccc45)[C@](C(=O)OC)(C2)[C@H]13,·,–,35µM,·,·,·
